Most compounds without a hit are left out; they make up all but 6% or so of the library.
DRD3 agonist – agonists of human D3 dopamine receptor; AID 652048; max activation, %; hit rate 0.58% among 410,000; D3R DiscoveRx beta-arrestin cells, luminescence, 90 min; P35462; in the data active = max activation above about 30%
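Agonist-mode cell screen: cells plated at 1500/well and incubated overnight at 37 °C, then exposed to library compounds for 90 min at 37 °C. Detection reagent was added for 30–60 min at room temperature, and luminescence was read.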
D1 potentiator – human D1 dopamine receptor positive modulation. P21728. AID 504651. potentiation, % at 10 µM. hit rate 0.036% among 360,000. HEK293 TREx D1 cells, calcium flux, dopamine EC20 potentiation; in the data active = potentiation above about 30%
Target sequence (P21728 whole entry, looked up): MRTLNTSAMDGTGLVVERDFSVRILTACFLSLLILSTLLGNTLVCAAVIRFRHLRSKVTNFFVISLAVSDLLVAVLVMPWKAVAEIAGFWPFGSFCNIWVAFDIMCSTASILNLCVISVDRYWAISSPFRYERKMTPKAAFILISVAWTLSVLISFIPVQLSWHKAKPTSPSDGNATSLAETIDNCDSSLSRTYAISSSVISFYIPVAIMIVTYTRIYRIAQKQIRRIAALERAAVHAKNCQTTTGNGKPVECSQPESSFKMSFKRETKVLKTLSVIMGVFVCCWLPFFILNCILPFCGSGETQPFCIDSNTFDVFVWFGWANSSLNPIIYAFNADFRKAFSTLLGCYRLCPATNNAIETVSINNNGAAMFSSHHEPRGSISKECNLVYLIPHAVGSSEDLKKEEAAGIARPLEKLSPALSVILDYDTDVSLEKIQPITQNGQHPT
D1 agonist – agonists of human D1 dopamine receptor; activation, % at 2 µM; AID 504660; hit rate 1% among 360,000; HEK293 T-REx D1 cells, calcium flux, agonist mode; in the data active = activation above about 30%
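Agonism was scored from calcium flux recorded over 180 s (1 read/s) after pintool compound addition, following a 10-cycle baseline. Cells were inducible force-coupled HEK293 TREx D1, plated overnight at 30 C and loaded with no-wash calcium dye.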
D3 antag – blocks the human D3 dopamine receptor | max response, negative = inhibition, % | hit rate 2.5% among 360,000 | P35462 | D3R cells, DiscoveRx beta-arrestin luminescence, antagonist mode; hits give low values; in the data active = max response below about -50%; inconclusive = no clear call, values can overlap the other calls
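Cells expressing the human receptor were seeded at 1500 cells/well, incubated overnight at 37 degrees C in 5% CO2, then exposed to library compounds with dopamine controls for 90 minutes at 37 degrees C before luminescent detection.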
D1 antagonist – blocks dopamine activation of the human D1 receptor. P21728. HEK293 TREx D1 cells, calcium flux, dopamine EC80; hits give low values. activity change, negative = inhibition, % at 10 µM. hit rate 3.2% among 360,000. AID 504652; in the data active = activity change below about -30%
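Kinetic fluorescence of a calcium dye serves as the read-out. D1-expressing Hek293 Trex cells, induced overnight at 30 C, are exposed to compound for 180 s before an EC80 dopamine addition, then read 180 s further.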
Each line names hits and unclear results; the compound was inactive in the other large screens; ! = not active in a repeat.

COc1ccccc1N1CCN(Cc2cc3c(cc2O)OCO3)CC1	D3 antag -81, D1 antagonist -37
Cc1nn(Cc2c(F)c(F)c(F)c(F)c2F)c(C)c1NC(=O)c1ccc(COc2ccccc2Cl)cc1	D1 antagonist -34
Cc1ccc(S(=O)(=O)c2ccc([N+](=O)[O-])cn2)cc1	D3 antag -75
CCOC(=O)c1c(C)[nH]c(C)c1S(=O)(=O)N1CCCC(C(=O)Nc2ccc(C)c(N(C)C)c2)C1 (configuration not stated)	none (no result: D3 antag)
N#Cc1ccc(OCC(=O)OCC(=O)NCCC2=CCCCC2)cc1	none
CN1CCN(Cn2cc(/C=C/C(=O)c3ccccc3)c3ccccc32)CC1	none
O=C(Nc1ccc2nc(-c3ccccc3)[nH]c2c1)c1cccs1	none
COC(=O)COc1ccc(S(=O)(=O)Nc2ccc3c(c2)OCCO3)cc1Cl	D1 antagonist -33
CCc1cccc(C)c1NC(=O)Cn1c(=O)cc(C(F)(F)F)c2c(C)nn(C)c21	none (no result: D3 antag)
COCCn1c(C)cc(O)c(C(c2ccccc2OC)N2CCN(c3ccccc3)CC2)c1=O (configuration not stated)	none (no result: D3 antag)
CCC(=O)c1ccc(N2CCCCC2)c(F)c1	D1 antagonist -54.7
CCC1CN(CC(=O)NCc2cccc(Br)c2)c2ccccc2S1 (configuration not stated)	D1 antagonist -35 (no result: D3 antag)
CC(C)N=C(NC#N)SCc1ccccc1	D1 antagonist -46.5
CCn1c2ccccc2c2cc(NC(=O)COC(=O)c3cc(OC)c(OC)cc3OC)ccc21	DRD3 agonist 54.2
Cc1ccc(NS(=O)(=O)c2cc(Br)cnc2N)c(Cl)c1	none
COc1ccc(CN2CCN(C(=O)c3ccco3)CC2)cc1OCc1ccccc1	none
CC1CN(c2ncnc3c2c(-c2ccccc2)cn3-c2ccc(F)cc2)CC(C)O1 (configuration not stated)	D3 antag -92.0
CC(=O)Nc1ccc(N2C(=O)c3cccc4c(O)ccc(c34)C2=O)cc1	D1 agonist 283.3
CC(C)(C)c1ccc(C(=O)Nc2ccc(-c3nc4ccccc4o3)c(O)c2)cc1	none (no result: D3 antag)
CC(=O)N1CCCc2cc(S(=O)(=O)N(C)CC(=O)Nc3ccc(C)cc3C)ccc21	none (no result: D3 antag)
CCOc1ccc(S(=O)(=O)N(CC(=O)Nc2ccc3c(c2)OCO3)c2ccc(C)cc2)cc1	none (no result: D3 antag)
COc1cc(NC(C)CCCN)c2ncccc2c1Oc1ccccc1 (configuration not stated)	D3 antag -56.2
Cc1cc(C(=O)NCc2ccccc2C)c2c(C)nn(-c3cccc(F)c3)c2n1	D1 antagonist -46 (no result: D3 antag)
COc1cccc(C(=O)Nc2cccc(-c3cn4c(C)csc4n3)c2)c1OC	none (no result: D3 antag)
CCO[C@@H]1OC(C(=O)O)=C[C@H](C2CCCCC2)[C@H]1CCCO	DRD3 agonist 35
NS(=O)(=O)c1ccc(CCNCc2cc(Br)ccc2OCc2ccccc2)cc1	D1 agonist 34, D1 antagonist -34
CCC1Nc2ncnc(N3CCOCC3)c2N(Cc2ccc(Br)cc2)C1=O (configuration not stated)	none (no result: D1 potentiator, D1 agonist, D1 antagonist)
CN(CC(=O)Nc1ccc(S(=O)(=O)N2CCCC2)cc1)Cc1c(F)cccc1Cl	D1 antagonist -32
CC(=O)N1N=C2c3ccccc3CCC2C1c1ccc(F)cc1 (configuration not stated)	none
CC[C@@H](C)[C@@H](N)C1=N[C@H](C(=O)N[C@@H](CC(C)C)C(=O)N[C@@H](CCC(=O)O)C(=O)N[C@@H](C(=O)N[C@@H]2CCCCNC(=O)[C@@H](CC(N)=O)NC(=O)[C@@H](CC(=O)O)NC(=O)[C@@H](Cc3cnc[nH]3)NC(=O)[C@@H](Cc3ccccc3)NC(=O)[C@@H]([C@H](C)CC)NC(=O)[C@@H](CCCN)NC2=O)[C@@H](C)CC)CS1	none (no result: D1 potentiator, D1 agonist, D3 antag, D1 antagonist)
CCc1ccc(-n2c(=O)c3cccnc3n2CC(=O)Nc2ccccc2C(F)(F)F)cc1	D1 antagonist -44 (no result: D3 antag)
O=c1[nH]c(Cc2ccc(F)cc2)nc2scc(-c3ccc(F)cc3)c12	none
CCOc1ccc(-n2nc(CO)c(C(=O)NCc3cccc(OC)c3)n2)cc1	none (no result: D3 antag)
CC(=O)c1cccc(NC(=O)c2cccc(NC(=O)c3ccco3)c2)c1	none
CSCCC(NC(=O)c1cccc([N+](=O)[O-])c1)c1nc2ccccc2[nH]1 (configuration not stated)	D3 antag -53
N[C@@H](Cc1ccc(O)cc1)c1nnc([C@H](CO)NC(=O)C2CCNCC2)o1	DRD3 agonist 33.0
Cc1cccc(-c2noc(-c3ccc(NCc4cccnc4)c([N+](=O)[O-])c3)n2)c1	none (no result: D3 antag)
Nc1ccc(NC(=O)NC2CCCCC2)cc1[N+](=O)[O-]	D1 antagonist -77
O=C(CSc1nnc(COc2ccc(Cl)cc2)o1)N1CCCCC1	D1 antagonist -31
CC(C)c1nnc(NC(=O)c2nc(S(=O)(=O)Cc3ccccc3)ncc2Cl)s1	D3 antag -64
Cc1ccc(S(=O)(=O)c2cn(C)c3cc(N4CCCC(C)C4)c(F)cc3c2=O)c(C)c1 (configuration not stated)	none (no result: D3 antag)
COc1ccc(NC(=O)c2sc(SC)nc2N)cc1	none
COC(=O)C1CCN(C(=O)COc2ccc(S(=O)(=O)N3CCOCC3)cc2Cl)CC1	DRD3 agonist 62.8 (no result: D1 potentiator, D1 agonist, D1 antagonist)
COc1cccc(Nc2nc3ccccc3nc2NS(=O)(=O)c2ccc(NC(C)=O)cc2)c1	none
COc1ccc(N2CCN(C(=O)COC(=O)c3cc(S(=O)(=O)N(C)C)ccc3N3CCCC3)CC2)cc1	D1 antagonist -48
CN(C1=C(NC(=O)c2ccccc2)C(=O)c2ccccc2C1=O)C1CCS(=O)(=O)C1 (configuration not stated)	D3 antag -54
O=C(CCCOc1ccccc1)Nc1cccc([N+](=O)[O-])c1	none
O=C(c1ccc2c(=O)n(Cc3ccco3)c(=S)[nH]c2c1)N1CCN(c2ccccc2)CC1	D3 antag -50.2 (no result: D1 potentiator, D1 agonist, D1 antagonist)
Cc1ccc(S(=O)(=O)c2cc3c(=O)n4ccccc4nc3n(Cc3ccco3)c2=N)cc1	D1 antagonist -32
COc1ccc(/C=C2\CCCc3c2nc2ccccc2c3C(=O)O)cc1OC	D1 agonist 236, D1 antagonist -35 (no result: DRD3 agonist, D3 antag)
Cc1ccc(CN(C(=O)COc2c(C)cccc2C)C2CCS(=O)(=O)C2)o1 (configuration not stated)	D1 antagonist -43 (no result: D3 antag)
CCOC(=O)c1c(NC(=O)/C=C/c2ccc(C)cc2)sc2c1CCCC2	D1 agonist 39 (no result: D3 antag)
CC(=O)OC1CCC2(C)C(CCC3C4CC=C(C(C)=O)C4(C)OC(=O)CC32)C1 (configuration not stated)	D3 antag -94 (no result: D1 potentiator, D1 agonist, D1 antagonist)
CCN1CCCC(CO)(Cc2ccccc2)C1 (configuration not stated)	none
COc1ccc(S(=O)(=O)N2c3ccc(Cl)cc3[C@@](O)(c3ccccc3Cl)[C@H]2C(=O)N2CCC[C@@H]2C(N)=O)cc1OC	none (no result: D1 potentiator, D1 agonist, D3 antag, D1 antagonist)
CC1CCN(CC(O)CN2c3ccccc3Sc3ccccc32)CC1 (configuration not stated)	D1 agonist 33, D3 antag -103, D1 antagonist -89
COCCNC(=O)CCCn1c(SCc2ccccc2C)nc2c(sc3ccccc32)c1=O	none (no result: D3 antag)
OCCN(CCO)CC(O)COc1ccc(C23CC4CC(CC(C4)C2)C3)cc1 (configuration not stated)	D1 agonist 31
CCOc1ccccc1NC(=S)N1CCN(c2ccc(O)cc2)CC1	none
CCCC(=O)Nc1ccc2c(c1)c1ccccc1n2CC	none
CCCCCc1cc(=O)oc2c(C(CCN3CCCCC3)c3ccc(OC)cc3)c(OC)cc(OC)c12 (configuration not stated)	D3 antag inconclusive
